Results reported in publication PMC5540273 (PLoS ONE, 2017).

Assays:
Details in all cases: concentration: 1 μM, replicates: in singlicate; n = 1
[1] = system: T1, RSK2(Kin.Dom.2-C-terminal)
T1 construct: gene RPS6KA3

[2] = system: T2, RSK3(Kin.Dom.1-N-terminal)
T2 construct: gene RPS6KA2

[3] = system: T3, RSK3(Kin.Dom.2-C-terminal)
T3 construct: gene RPS6KA2

[4] = system: T4, RSK4(Kin.Dom.1-N-terminal)
T4 construct: gene RPS6KA6

[5] = system: T5, RSK4(Kin.Dom.2-C-terminal)
T5 construct: gene RPS6KA6

S6K1 = system: S6K1
SBK1 = system: SBK1
SGK2 = system: SGK2
SGK3 = system: SGK3
SGK = system: SGK
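Note: KINOMEscan kinase panel screen.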

Structure (SMILES) | %Inh [1] [%] | %Inh [2] [%] | %Inh [3] [%] | %Inh [4] [%] | %Inh [5] [%] | %Inh (S6K1) [%] | %Inh (SBK1) [%] | %Inh (SGK2) [%] | %Inh (SGK3) [%] | %Inh (SGK) [%]
Cc1cccc(-c2nc(-c3ccc(S(C)(=O)=O)cc3)sc2-c2ccnc(NCCc3ccccc3)c2)c1 | 0 | 5 | 0 | 0 | 0 | 0 | 0 | 2 | 0 | 0
Nc1ncnc2[nH]c(-c3ccccc3)nc12 [AH5015] | 6 | 0 | 0 | 9 | 34 | 22 | 78 | 5 | 18 | 21
COc1ccc(CNC(=O)NC2CCN(c3ccnc(Nc4cc(OC)c(OC)c(OC)c4)n3)C2)cc1 (stereo not drawn) [GSK1379748] | 15 | 0 | 21 | 0 | 5 | 0 | 0 | 0 | 0 | 0
CN(C)CCN(C)C(=O)c1cc(-c2ccncc2)c(-c2ccc(Cl)c(O)c2)o1.Cl.Cl [SB-710397] | 29 | 8 | 0 | 0 | 76 | 15 | 23 | 9 | 0 | 0
Cn1ccc2ncnc(Oc3ccc(Nc4nc5ccccc5[nH]4)cc3)c21 | 0 | 0 | 0 | 0 | 0 | 0 | 0 | 0 | 0 | 0
O=c1cc(N2CCOCC2)nc2n(Cc3cccc(Cl)c3Cl)ccn12 [GSK2286295] | 8 | 0 | 28 | 0 | 1 | 0 | 9 | 14 | 9 | 22
COc1ccc(C2=C(Nc3cccc(C(=O)O)c3)C(=O)NC2=O)cc1 [SB-390765] | 8 | 9 | 2 | 16 | 30 | 15 | 35 | 21 | 22 | 29
CCCc1ccc(S(=O)(=O)NC2CCN(c3ccnc(Nc4ccc(F)cc4)n3)C2)cc1 (stereo not drawn) [GSK1379715] | 20 | 13 | 0 | 0 | 0 | 0 | 5 | 0 | 0 | 0
O=C(Nc1ccc2c(c1)OCO2)NC1CCN(c2ccnc(Nc3ccc(F)cc3)n2)C1 (stereo not drawn) [GSK1379724] | 0 | 0 | 0 | 0 | 0 | 6 | 13 | 0 | 0 | 0
COc1cc(Nc2nccc(N3CCC(NC(=O)Nc4cc(C)ccc4C)C3)n2)cc(OC)c1OC (stereo not drawn) [GSK1379762] | 2 | 9 | 0 | 0 | 14 | 3 | 6 | 12 | 0 | 0
COc1cc2ncnc(Nc3ccc4nc(-c5ccccc5)[nH]c4c3)c2cc1OC.Cl [GW282450] | 27 | 15 | 0 | 1 | 0 | 16 | 20 | 0 | 0 | 0
Cc1cccc(-c2nc(Nc3cccc(C(N)=O)c3)c3ccccc3n2)n1 [GW876019] | 49 | 2 | 27 | 0 | 9 | 8 | 0 | 0 | 0 | 0
Cc1cccc(-c2nc(Nc3ccncc3)c3ccccc3n2)n1 [GW855857] | 50 | 0 | 0 | 0 | 9 | 0 | 0 | 0 | 0 | 0
CC1=C(C(=O)Nc2cc3cn[nH]c3cc2F)C(c2ccc(C(F)(F)F)cc2)CC(=O)N1 (stereo not drawn) [GSK429286] | 0 | 22 | 0 | 0 | 18 | 14 | 22 | 4 | 4 | 0
O=C(Nc1n[nH]c2nc(-c3nccs3)c(Br)cc12)C1CCCC1 [SB-742609] | 0 | 0 | 0 | 0 | 1 | 19 | 12 | 0 | 0 | 7
Cl.NC(=O)c1cccc(Nc2nccc(Nc3ccc(Oc4cccc(Cl)c4)c(Cl)c3)n2)c1 [GW659008] | 16 | 0 | 18 | 0 | 19 | 0 | 0 | 0 | 0 | 0
COc1cc2ncn(-c3cc(OCC4CCCO4)c(C(N)=O)s3)c2cc1OC (stereo not drawn) [GSK204607] | 0 | 9 | 2 | 0 | 22 | 0 | 0 | 0 | 0 | 0
COc1ccc(Nc2nccc(NCCNC(=O)Nc3ccccc3F)n2)cc1 [GSK1379901] | 27 | 19 | 2 | 0 | 23 | 3 | 6 | 0 | 16 | 0

Structure (SMILES) | %Inh [1] [%] | %Inh [2] [%] | %Inh [3] [%] | %Inh [4] [%] | %Inh [5] [%] | %Inh (S6K1) [%] | %Inh (SBK1) [%] | %Inh (SGK2) [%] | %Inh (SGK3) [%] | %Inh (SGK) [%]
COc1cccc(NC(=O)NC2CCN(c3ccnc(Nc4ccc(F)cc4)n3)C2)c1 (stereo not drawn) [GSK1379721] | 30 | 5 | 2 | 0 | 0 | 0 | 2 | 0 | 0 | 5
O=C(O)COc1ncnc2cc(-c3ccc4[nH]ncc4c3)sc12 | 0 | 26 | 29 | 23 | 15 | 0 | 45 | 9 | 35 | 4
Cc1cccc(-c2nc(Nc3ccc4[nH]ncc4c3)c3ccccc3n2)n1 [GW857175] | 23 | 14 | 1 | 35 | 15 | 26 | 5 | 6 | 9 | 25
COC(=O)c1c(-c2ccccc2)c2cc(OC)ccc2c(=O)n1Cc1ccccc1 | 41 | 8 | 21 | 0 | 27 | 8 | 2 | 0 | 16 | 0
Fc1cc(Cl)ccc1Nc1ccnc2cc(-c3ccc(CN4CCCCC4)o3)ccc12 [GW560116] | 25 | 0 | 24 | 0 | 88 | 29 | 2 | 0 | 0 | 3
Fc1cccc(COc2nnc(-c3ccc4c(c3)CCO4)o2)c1 | 35 | 0 | 22 | 0 | 8 | 0 | 0 | 0 | 0 | 0
Cl.Oc1ccc(-c2nc(-c3ccccc3)[nH]c2-c2ccncc2)cc1 [SB-428218] | 0 | 0 | 8 | 0 | 32 | 14 | 0 | 0 | 0 | 7
Cc1ccccc1-n1cnc2c(N)ncnc21 [SKF-97510] | 0 | 0 | 8 | 0 | 18 | 0 | 0 | 0 | 0 | 0
COC(=O)c1c(-c2ccccc2)c2cc(C(=O)O)ccc2c(=O)n1Cc1ccccc1 | 0 | 0 | 0 | 0 | 5 | 0 | 0 | 25 | 5 | 23
Cc1ccc(-c2cc(-c3c[nH]nc3-c3ccccn3)ccn2)cc1 [GW684088] | 30 | 0 | 25 | 0 | 62 | 5 | 4 | 0 | 4 | 0
Cc1ccc(C(=O)Nc2ccc(Nc3ccnc4cc(-c5ccccn5)ccc34)cc2O)cc1.Cl [GW440146] | 4 | 6 | 0 | 0 | 1 | 7 | 10 | 0 | 0 | 0
O=C(Nc1ccccc1)Nc1cccc(Oc2ccc3nccn3n2)c1 | 32 | 9 | 14 | 0 | 0 | 0 | 0 | 8 | 9 | 0
Cc1csc(-c2nc(Nc3ccncc3)c3ccccc3n2)n1 [GW869640] | 45 | 15 | 3 | 44 | 40 | 32 | 51 | 0 | 13 | 39
Cc1c(Cn2ccn3c(=O)cc(N4CCOCC4)nc23)cccc1C(F)(F)F [GSK2289044] | 23 | 0 | 6 | 0 | 11 | 0 | 14 | 0 | 4 | 0
COc1ccc2nc(-c3cccc(C)n3)nc(Nc3ccncc3)c2c1 [GSK204919] | 19 | 19 | 0 | 0 | 26 | 1 | 21 | 0 | 0 | 0
COc1ccc(Nc2nccc(-c3cccc(NC(=O)c4cc5cc(F)ccc5[nH]4)c3)n2)cc1 [GSK1229782] | 0 | 1 | 0 | 0 | 24 | 16 | 18 | 0 | 0 | 6
Cc1ccc(NC(=O)Nc2cc(C(C)(C)C)nn2-c2ccccc2)cc1 [GSK1014915] | 0 | 18 | 11 | 0 | 44 | 10 | 7 | 8 | 0 | 0
COc1cc2nccc(Nc3ccc(NC(=O)c4ccc(C)cc4)c(O)c3)c2cc1OC.Cl [GW440132] | 4 | 4 | 0 | 0 | 0 | 0 | 10 | 5 | 0 | 0
